These results are taken from PubChem BioAssay (EPA / NIEHS).

This assay addresses CDK2 (gene 1017) (UniProt P24941). The experiment in a line: NVS_ENZ_hCDK2: NovaScreen (NVS) Enzymatic Assay for human Cyclin-Cependent Kinase 2 (CDK2) (AID 2283144). The procedure, abridged: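 Compounds screened in duplicate at 25 uM, then in singleton concentration-response to a maximum of 50 uM, against recombinant CDK2; kinase activity read 1 hr after dosing by fluorescence with mobility-shift separation of substrate and product.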

Results filed as inconclusive are left out. Active and inactive are the calls of the source. Rule for the calls: active = hit-call score of the fitted dose curve at least 0.9, where 1 is the maximum; inconclusive = response in the unintended direction; inactive = score below 0.9.

Take `COc1cc(C=O)cc2c1[C@H](COC(N)=O)[C@]1(OC(C)=O)ON2C[C@H]2[C@@H]1N2C(C)=O`: the call was inactive.

As for `CCNS(=O)(=O)C(F)(F)C(F)(F)C(F)(F)C(F)(F)C(F)(F)C(F)(F)C(F)(F)C(F)(F)F`, the outcome was inactive.
